High-throughput results: PubChem BioAssay, The Scripps Research Institute Molecular Screening Center
TEAD-YAP inh – TEAD-YAP interaction inhibition, primary screen, TEAD-YAP interaction inhibitor project, luminescence, HEK-TIYL cells | TEAD-Gal4/YAP UAS-luciferase luminescence | inhibition, % at 9.12 µM | 640,000 tested, 1.4% active; in the data active means inhibition above about 32%;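 further: 0% = median of test compound wells and 100% = reference inhibitor wells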
MITF inh – MITF inhibitors, primary screen, biochemical, AlphaScreen, human. 650,000 tested, 0.91% active. AID 1259374, 2018. Microphthalmia-associated transcription factor (Homo sapiens), O75030. AlphaScreen MITF homodimerization, bead proximity signal. inhibition, % at 2.6 µM; in the data active means inhibition above about 50%;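 further: 0% = vehicle wells with protein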
FBW7 activator – FBW7 E3 ligase activators, primary screen, biochemical, AlphaScreen, human; F-box/WD repeat-containing protein 7 (Homo sapiens), Q969H0; AlphaScreen FBW7–phospho-cyclin E peptide binding, activator screen; normalized activity (activation), % at 26.1 µM; 650,000 tested, 0.13% active; AID 1259310, 2017; in the data active means normalized activity above about 1.9%;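 further: purified mutant Fbw7 with reduced substrate affinity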
GPR151 activ – activators of human GPR151, primary screen, cell-based, PathHunter beta-arrestin, luminescence. G-protein coupled receptor 151 (Homo sapiens), Q8TDV0. PathHunter beta-arrestin GPR151 cells. activation, % at 11.2 µM. 650,000 tested, 1% active; in the data active means activation above about 4.9%;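 further: 0% = median of compound wells and 100% = cells with positive control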
Target sequence (Q8TDV0 whole entry, looked up): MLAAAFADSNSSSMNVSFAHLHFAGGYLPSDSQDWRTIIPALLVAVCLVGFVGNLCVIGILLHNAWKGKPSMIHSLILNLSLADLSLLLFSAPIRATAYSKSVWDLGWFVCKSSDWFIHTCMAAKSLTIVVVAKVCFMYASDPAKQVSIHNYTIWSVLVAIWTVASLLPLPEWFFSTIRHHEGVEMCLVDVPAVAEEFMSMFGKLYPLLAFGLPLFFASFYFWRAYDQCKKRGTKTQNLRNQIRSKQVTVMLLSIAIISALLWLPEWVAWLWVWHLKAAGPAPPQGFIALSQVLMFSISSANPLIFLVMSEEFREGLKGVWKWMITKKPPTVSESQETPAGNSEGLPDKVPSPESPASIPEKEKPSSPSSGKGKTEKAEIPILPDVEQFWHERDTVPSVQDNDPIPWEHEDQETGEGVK
GPR151 conf act – GPR151 activators, triplicate retest, confirmation, cell-based, PathHunter beta-arrestin, luminescence. activation, % at 11.2 µM. shares compounds with GPR151 activ. GPR151 PathHunter beta-arrestin cells, 90 min; % of EA-reagent control over plate median. 6,700 tested, under 10 active;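 active means mean percent activation across replicates above the confirmation screen cutoff of 4.91%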
GPR119 counter – GPR119 activators in beta-arrestin cells, counter-screen for GPR151 activator project, cell-based, PathHunter beta-arrestin, luminescence, triplicate; shares compounds with GPR151 activ; 90 min; 0 = compound-well median, 100 = enzyme-acceptor control; activation, % at 11.2 µM; 6,700 tested, 0.3% active; AID 1508611, 2020;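 active means mean percent activation in the counterscreen above 29.09%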;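 further: counterscreen on off-target GPR119 to flag nonselective hits from the GPR151 activator screen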
* = called active by the depositor; ! = not active in a repeat. Sampled rows, rich in hits. Any-hit rate of the full collection: about 3.5%.

`Cc1ccc(NC(=O)c2ccc(OCC(=O)Nc3ccccc3)cc2)cc1` gave TEAD-YAP inh -16, MITF inh 0, FBW7 activator 0 and GPR151 activ -1.
For N#CCOc1ccc2c(=O)c(Oc3ccccc3Cl)coc2c1 the results were TEAD-YAP inh 7, MITF inh 8, FBW7 activator 0, GPR151 activ 5.6*, GPR151 conf act 1 and GPR119 counter 19.
`CCOc1ccc2[nH]c(=O)c(CN(Cc3ccc(OC)cc3)C(=O)N(C)C)cc2c1` gave TEAD-YAP inh 4, MITF inh 1, FBW7 activator 0, GPR151 activ 8.3*, GPR151 conf act 0 and GPR119 counter 15.
Cc1nc(C)n(-c2ccc(Nc3cc(-c4cnn(C)c4)ccn3)cc2)n1 was read as TEAD-YAP inh 20, MITF inh 8, FBW7 activator 1 and GPR151 activ -1.
Screening O=C(Nc1ccccc1C(F)(F)F)c1cc2nc(-c3ccc(Cl)cc3)cc(C(F)(F)F)n2n1 returned TEAD-YAP inh 5, MITF inh 12, FBW7 activator 0 and GPR151 activ -1.
Screening COc1cccc(C2=NN3C(C2)c2cccc(OC)c2OC3c2ccc(F)c(F)c2)c1 (stereo not drawn) returned TEAD-YAP inh 26, MITF inh 7, FBW7 activator 0 and GPR151 activ -1.
For COc1ccc(C(=O)Cn2c(CN3CCCCC3)nc3ccccc3c2=O)cc1 the results were TEAD-YAP inh -10, MITF inh -2, FBW7 activator 0, GPR151 activ 6.1*, GPR151 conf act 0 and GPR119 counter -7.
Screening CCCc1[nH]nc2c1C(c1ccc(F)cc1)C(C#N)=C(N)O2 (stereo not drawn) returned TEAD-YAP inh 3, MITF inh -3, FBW7 activator 1 and GPR151 activ 3.
CCCCc1nnc2sc(NC(=O)c3ccc(F)cc3)nn12 was read as TEAD-YAP inh 1, MITF inh -11, FBW7 activator 0, GPR151 activ 5.6*, GPR151 conf act 0 and GPR119 counter -7.
COc1ccccc1/C=N/NC(=O)c1ccc(NC(=O)c2ccc(F)cc2)cc1 was read as TEAD-YAP inh 0, MITF inh 21, FBW7 activator 0 and GPR151 activ 1.
CCCCNCCCOc1ccc(OC)cc1 was read as TEAD-YAP inh -5, MITF inh -4, FBW7 activator 0 and GPR151 activ 0.
`CCCNC(=S)Nc1ccc(C(=O)OCC)cc1` gave TEAD-YAP inh -3, MITF inh 8, FBW7 activator 0 and GPR151 activ -2.
Screening COc1ccc(O)c(/C=N/N=C2/C(=O)Nc3ccccc32)c1 returned TEAD-YAP inh 9, MITF inh 15, FBW7 activator 0, GPR151 activ 6.6*, GPR151 conf act 0 and GPR119 counter -5.
For CCCc1cc(=O)[nH]c(SCC(=O)Nc2cc3c(cc2C(C)=O)OCO3)n1 the results were TEAD-YAP inh -4, MITF inh -7, FBW7 activator 0, GPR151 activ 6.3*, GPR151 conf act 0 and GPR119 counter -4.
COc1ccc(CN2CCN(Cc3ccc(SC)cc3)CC2)c(OC)c1OC was read as TEAD-YAP inh 14, MITF inh 27, FBW7 activator 0 and GPR151 activ 0.
`O=C(CCCn1c(=S)[nH]c2ccccc2c1=O)Nc1cccc2c1CCCC2` gave TEAD-YAP inh -5, MITF inh 1, FBW7 activator 0, GPR151 activ 5.5*, GPR151 conf act 0 and GPR119 counter 12.
Screening CC(C)Cc1nnc(-c2cc3ccccc3n2CC(=O)N2CCc3ccccc32)o1 returned TEAD-YAP inh 2, MITF inh 6, FBW7 activator 0, GPR151 activ 5.0*, GPR151 conf act -1 and GPR119 counter -12.
For Cc1cc(OC(C)C(=O)NNC(=O)Nc2cccc(Cl)c2Cl)ccc1[N+](=O)[O-] (stereo not drawn) the results were TEAD-YAP inh -6, MITF inh 19, FBW7 activator 0, GPR151 activ 6.1*, GPR151 conf act 0 and GPR119 counter 4.
Screening FC(F)(F)c1cccc(CNc2ccnc(-c3ccccc3)n2)c1 returned TEAD-YAP inh 37*!, MITF inh 11, FBW7 activator 0, GPR151 activ 5.0*!, GPR151 conf act 1 and GPR119 counter -4.
For O=C(CN1CCCCC1)Nc1c2c(nc3ccccc13)N(c1ccccc1)CC2 the results were TEAD-YAP inh 0, MITF inh 32, FBW7 activator 0 and GPR151 activ 1.
`c1ccc(-c2ccc(OCCN3CCOCC3)nc2)cc1` gave TEAD-YAP inh -42, MITF inh 5, FBW7 activator 0 and GPR151 activ -2.
For CC1CCN(c2nc(N3CCOCC3)nc(N3CCOCC3)n2)CC1 the results were TEAD-YAP inh 8, MITF inh 8, FBW7 activator 0, GPR151 activ 8.9*, GPR151 conf act 0 and GPR119 counter -2.
`CC1(C)NC(=O)N(CCOCCOc2ccc3ccccc3c2Br)C1=O` gave TEAD-YAP inh -32, MITF inh -5, FBW7 activator 0, GPR151 activ 5.5*, GPR151 conf act 0 and GPR119 counter -10.
Screening CC(C)(C)NC(=O)Cn1cc(S(=O)(=O)Cc2ccc(F)cc2)c2ccccc21 returned TEAD-YAP inh 5, MITF inh 12, FBW7 activator 0, GPR151 activ 5.3*, GPR151 conf act 1 and GPR119 counter 4.
`O=[N+]([O-])c1cc(C(F)(F)F)ccc1N/N=C/c1ccc(O)cc1O` gave TEAD-YAP inh -6, MITF inh 9, FBW7 activator 0 and GPR151 activ 0.
For O=C(NCc1ccc(N2CCCC2=O)cc1)c1cn(Cc2ccccc2)nn1 the results were TEAD-YAP inh -1, MITF inh 9, FBW7 activator 0, GPR151 activ 7.4*, GPR151 conf act 1 and GPR119 counter 7.
Cc1ccc(C(=O)CCC(=O)Nc2cc(C)[nH]n2)cc1 was read as TEAD-YAP inh 21, MITF inh 8, FBW7 activator 0 and GPR151 activ 2.
For Cc1ccc(/C=C(\C#N)C(N)=C(C#N)C#N)o1 the results were TEAD-YAP inh 11, MITF inh 11, FBW7 activator 0 and GPR151 activ -2.
